Of roughly 7,900 targets only a part is listed; those with a hit were picked by preference. About 0.6% of all pairs of compound and target were hits.
Assays:
Assay in all cases: log2 fold change, soluble protein after heating vs DMSO (PISA); higher = thermal stabilisation; K562 cells, 10 uM, 30 min; active = over 0.2 and 3.5 SD of the protein, either way, in both replicates (recomputed)
saracatinib = compound: CN1CCN(CCOc2cc(OC3CCOCC3)c3c(Nc4c(Cl)ccc5c4OCO5)ncnc3c2)CC1 [saracatinib]
Method in brief: (§1)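 For each measurement, 10 μM compound was applied for 30 min to K562 cells at 2×10^6 cells/mL. Aliquots were heated for 3 min across 48°C-58°C, pooled, and extracted in PBS with 0.5% NP-40 at 4°C; the supernatant after 21,000xg for 90 min was soluble protein. This was quantified by TMTpro 16plex LC-MS/MS with channel sums equalised, and thermal stability was reported relative to control samples from duplicates, on a log2 fold-change scale.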

sotrastaurin = compound: CN1CCN(c2nc(C3=C(c4c[nH]c5ccccc45)C(=O)NC3=O)c3ccccc3n2)CC1 [sotrastaurin]
Method in brief: as §1

alvocidib = compound: CN1CC[C@H](c2c(O)cc(O)c3c(=O)cc(-c4ccccc4Cl)oc23)[C@H](O)C1 [alvocidib]
Method in brief: as §1

Tubastatin A = compound: CN1CCc2c(c3ccccc3n2Cc2ccc(C(=O)NO)cc2)C1 [Tubastatin A]
Method in brief: as §1

[1] = compound: CNC(=O)C1=CC=CC=C1NC2=NC(=NC=C2Cl)NC3=C(C=C(C=C3)N4CCOCC4)OC
Method in brief: as §1

defactinib = compound: CNC(=O)c1ccc(Nc2ncc(C(F)(F)F)c(NCc3nccnc3N(C)S(C)(=O)=O)n2)cc1 [defactinib]
Method in brief: as §1

rucaparib = compound: CNCc1ccc(-c2[nH]c3cc(F)cc4c3c2CCNC4=O)cc1 [rucaparib]
Method in brief: as §1

[2] = compound: CNc1nc(-c2ccc3c(N)n[nH]c3c2)cc(N2C[C@@H](C(=O)NC3CCCCC3)CC[C@H]2C)n1
Method in brief: as §1

encorafenib = compound: COC(=O)N[C@@H](C)CNc1nccc(-c2cn(C(C)C)nc2-c2cc(Cl)cc(NS(C)(=O)=O)c2F)n1 [encorafenib]
Method in brief: as §1

[3] = compound: COC(=O)[C@H](CCSC)NC(=O)C1=C(C=C(C=C1)NC[C@H](CS)N)C2=CC=CC=C2
Method in brief: as §1

[4] = compound: COC1=CC=C(C=C1)CN2C=CC3=C2C=C(C=C3)C(=O)NO
Method in brief: as §1

filanesib = compound: CON(C)C(=O)N1N=C(c2cc(F)ccc2F)S[C@@]1(CCCN)c1ccccc1 [filanesib]
Method in brief: as §1

zotarolimus = compound: CO[C@H]1C[C@@H]2CC[C@@H](C)[C@@](O)(O2)C(=O)C(=O)N2CCCC[C@H]2C(=O)O[C@H]([C@H](C)C[C@@H]2CC[C@H](n3cnnn3)[C@H](OC)C2)CC(=O)[C@H](C)/C=C(\C)[C@@H](O)[C@@H](OC)C(=O)[C@H](C)C[C@H](C)/C=C/C=C/C=C/1C [zotarolimus]
Method in brief: as §1

idasanutlin = compound: COc1cc(C(=O)O)ccc1NC(=O)[C@@H]1N[C@@H](CC(C)(C)C)[C@](C#N)(c2ccc(Cl)cc2F)[C@H]1c1cccc(Cl)c1F [idasanutlin]
Method in brief: as §1

alisertib = compound: COc1cc(Nc2ncc3c(n2)-c2ccc(Cl)cc2C(c2c(F)cccc2OC)=NC3)ccc1C(=O)O [alisertib]
Method in brief: as §1

[5] = compound: COc1cc2nc(-c3cc(F)ccc3O)nc(N[C@@H]3CNC[C@H]3C(C)(C)O)c2cc1OC
Method in brief: as §1

gefitinib = compound: COc1cc2ncnc(Nc3ccc(F)c(Cl)c3)c2cc1OCCCN1CCOCC1 [gefitinib]
Method in brief: as §1

[6] = compound: COc1cccc2cc(-c3nc([C@H]4CC[C@H](C(=O)O)CC4)n4ncnc(N)c34)[nH]c12
Method in brief: as §1

lapatinib = compound: CS(=O)(=O)CCNCc1ccc(-c2ccc3ncnc(Nc4ccc(OCc5cccc(F)c5)c(Cl)c4)c3c2)o1 [lapatinib]
Method in brief: as §1

pictilisib = compound: CS(=O)(=O)N1CCN(Cc2cc3nc(-c4cccc5[nH]ncc45)nc(N4CCOCC4)c3s2)CC1 [pictilisib]
Method in brief: as §1

Measured: log2 fold change

SETD3 (UniProt Q86TU7)
inactive: saracatinib 0.008 | sotrastaurin 0.012 | alvocidib -0.071 | Tubastatin A -0.056 | [1] 0.014 | defactinib -0.004 | rucaparib 0.022 | [2] 0.032 | encorafenib -0.009 | [3] 0 | filanesib -0.132 | zotarolimus 0.009 | idasanutlin -0.086 | alisertib -0.022 | [5] 0.052 | gefitinib 0.017 | [6] 0.048 | lapatinib -0.013 | pictilisib 0.03
active: [4] -0.254

RRS1 (UniProt Q15050)
inactive: saracatinib -0.079 | sotrastaurin -0.001 | alvocidib 0.302 | Tubastatin A 0.071 | [1] 0.009 | defactinib 0.688 | rucaparib 0.488 | [2] 0.109 | encorafenib 0.166 | [3] 0.047 | [4] -0.111 | filanesib 0.593 | zotarolimus 0.033 | idasanutlin 0.262 | alisertib -0.171 | [5] 0.01 | gefitinib 0.005 | [6] -0.169 | lapatinib 0.137 | pictilisib -0.096

RRAS2 isoform 4 (UniProt P62070)
Chain of UniProt P62070 (P62070 whole entry, looked up): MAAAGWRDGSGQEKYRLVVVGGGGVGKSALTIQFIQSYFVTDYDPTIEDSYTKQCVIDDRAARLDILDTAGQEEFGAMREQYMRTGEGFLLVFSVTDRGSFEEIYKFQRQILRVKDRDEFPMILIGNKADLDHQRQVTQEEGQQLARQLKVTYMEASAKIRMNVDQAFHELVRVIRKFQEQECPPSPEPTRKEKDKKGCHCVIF
inactive: saracatinib 0.069 | sotrastaurin 0.075 | alvocidib 0.024 | Tubastatin A 0.014 | [1] -0.001 | defactinib -0.016 | rucaparib 0 | [2] 0.05 | encorafenib -0.011 | [3] 0.004 | [4] 0.004 | filanesib 0.059 | zotarolimus -0.025 | idasanutlin 0.016 | alisertib -0.099 | [5] 0.075 | gefitinib 0.061 | [6] 0.093 | lapatinib 0.017 | pictilisib 0.05

RALA (UniProt P11233)
active: saracatinib 0.203 | [4] 0.348
inactive: sotrastaurin 0.05 | alvocidib 0.013 | Tubastatin A -0.008 | [1] -0.045 | defactinib 0.017 | rucaparib 0.002 | [2] 0.086 | encorafenib 0.033 | [3] 0.004 | filanesib -0.025 | zotarolimus 0.035 | idasanutlin -0.019 | alisertib -0.066 | [5] -0.066 | gefitinib 0.004 | [6] 0.053 | lapatinib 0.025 | pictilisib -0.099

RCC1 isoform 2 (UniProt P18754)
inactive: saracatinib -0.076 | sotrastaurin -0.049 | alvocidib -0.234 | Tubastatin A 0.164 | [1] -0.083 | defactinib -0.224 | rucaparib -0.008 | [2] 0.146 | encorafenib 0.045 | [3] -0.07 | [4] 0.106 | filanesib -0.058 | zotarolimus 0.083 | idasanutlin 0 | alisertib 0.022 | [5] -0.038 | gefitinib 0.087 | [6] 0.021 | lapatinib 0 | pictilisib -0.005

SHCBP1 (UniProt Q8NEM2)
Chain of UniProt Q8NEM2 (Q8NEM2 whole entry, looked up): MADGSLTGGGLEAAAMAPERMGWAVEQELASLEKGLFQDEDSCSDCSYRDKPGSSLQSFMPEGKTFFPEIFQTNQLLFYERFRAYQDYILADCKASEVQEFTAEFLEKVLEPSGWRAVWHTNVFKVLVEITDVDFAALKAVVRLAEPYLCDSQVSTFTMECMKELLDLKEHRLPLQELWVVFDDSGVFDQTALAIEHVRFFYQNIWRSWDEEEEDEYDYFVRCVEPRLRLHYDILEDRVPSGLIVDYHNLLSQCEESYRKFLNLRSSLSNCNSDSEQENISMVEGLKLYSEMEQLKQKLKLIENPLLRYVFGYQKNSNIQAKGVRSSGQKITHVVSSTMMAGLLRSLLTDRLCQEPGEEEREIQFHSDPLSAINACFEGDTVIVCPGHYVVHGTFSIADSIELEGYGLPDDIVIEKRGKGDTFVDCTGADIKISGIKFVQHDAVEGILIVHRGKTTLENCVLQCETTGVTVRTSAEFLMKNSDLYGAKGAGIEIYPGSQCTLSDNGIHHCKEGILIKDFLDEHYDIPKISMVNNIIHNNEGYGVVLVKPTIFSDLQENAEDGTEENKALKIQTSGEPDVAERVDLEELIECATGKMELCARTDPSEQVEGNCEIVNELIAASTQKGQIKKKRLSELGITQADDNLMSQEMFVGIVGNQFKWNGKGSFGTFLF
inactive: saracatinib -0.044 | sotrastaurin 0.017 | alvocidib -0.07 | Tubastatin A 0.174 | [1] -0.061 | defactinib -0.194 | rucaparib -0.104 | [2] -0.081 | encorafenib 0.149 | [3] -0.018 | [4] -0.014 | filanesib 0.059 | zotarolimus 0.103 | idasanutlin -0.023 | alisertib 0.134 | [5] 0.102 | gefitinib 0 | [6] -0.056 | lapatinib -0.13 | pictilisib -0.057

RUFY3 isoform 3 (UniProt Q7L099)
Chain of UniProt Q7L099 (Q7L099 whole entry, looked up): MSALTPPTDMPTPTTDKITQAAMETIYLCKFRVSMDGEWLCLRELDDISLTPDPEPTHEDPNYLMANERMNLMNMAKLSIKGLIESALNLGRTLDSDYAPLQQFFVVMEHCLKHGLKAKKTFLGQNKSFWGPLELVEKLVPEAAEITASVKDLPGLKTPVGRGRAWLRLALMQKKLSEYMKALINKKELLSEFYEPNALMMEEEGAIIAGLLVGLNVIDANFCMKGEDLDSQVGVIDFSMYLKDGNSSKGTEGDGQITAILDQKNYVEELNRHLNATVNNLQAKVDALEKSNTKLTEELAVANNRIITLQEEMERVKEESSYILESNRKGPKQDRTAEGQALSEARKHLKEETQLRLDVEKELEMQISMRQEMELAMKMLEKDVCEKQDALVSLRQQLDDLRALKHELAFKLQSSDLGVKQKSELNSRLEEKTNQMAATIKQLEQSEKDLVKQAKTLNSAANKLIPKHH
inactive: saracatinib -0.054 | sotrastaurin -0.036 | alvocidib -0.133 | Tubastatin A 0 | [1] -0.029 | defactinib -0.028 | rucaparib 0.105 | [2] -0.255 | encorafenib -0.017 | [3] -0.059 | [4] -0.06 | filanesib 0.053 | zotarolimus 0.003 | idasanutlin -0.108 | alisertib 0.155 | [5] 0.045 | gefitinib 0.08 | [6] -0.122 | lapatinib -0.01 | pictilisib 0.018

ROR2 (UniProt Q01974)
Chain of UniProt Q01974 (Q01974 whole entry, looked up): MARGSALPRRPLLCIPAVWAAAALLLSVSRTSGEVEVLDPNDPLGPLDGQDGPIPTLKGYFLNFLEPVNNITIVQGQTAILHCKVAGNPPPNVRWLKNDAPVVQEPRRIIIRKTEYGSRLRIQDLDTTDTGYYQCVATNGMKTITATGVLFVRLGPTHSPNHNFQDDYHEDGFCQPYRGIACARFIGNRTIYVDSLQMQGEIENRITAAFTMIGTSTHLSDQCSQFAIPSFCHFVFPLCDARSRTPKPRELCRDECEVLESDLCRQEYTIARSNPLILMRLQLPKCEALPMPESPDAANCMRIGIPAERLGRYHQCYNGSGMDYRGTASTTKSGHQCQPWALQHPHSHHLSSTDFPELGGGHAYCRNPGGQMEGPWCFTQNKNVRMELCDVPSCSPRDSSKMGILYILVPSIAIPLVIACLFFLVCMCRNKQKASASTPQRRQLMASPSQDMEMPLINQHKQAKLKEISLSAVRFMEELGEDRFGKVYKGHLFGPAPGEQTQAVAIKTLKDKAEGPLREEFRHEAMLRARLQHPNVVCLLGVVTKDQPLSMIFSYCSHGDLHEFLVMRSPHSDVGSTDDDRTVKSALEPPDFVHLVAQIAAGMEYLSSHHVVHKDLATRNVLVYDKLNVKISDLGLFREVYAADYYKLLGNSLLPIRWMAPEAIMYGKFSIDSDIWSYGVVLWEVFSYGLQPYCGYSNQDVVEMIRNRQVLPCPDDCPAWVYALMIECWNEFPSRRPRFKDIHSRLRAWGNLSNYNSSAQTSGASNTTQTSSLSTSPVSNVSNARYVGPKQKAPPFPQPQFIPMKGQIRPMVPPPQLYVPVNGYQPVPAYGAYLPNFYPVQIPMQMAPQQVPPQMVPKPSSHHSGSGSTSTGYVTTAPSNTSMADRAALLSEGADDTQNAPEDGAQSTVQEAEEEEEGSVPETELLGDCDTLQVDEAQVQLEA
inactive: saracatinib 0.034 | sotrastaurin -0.071 | alvocidib -0.06 | Tubastatin A -0.025 | [1] -0.023 | defactinib -0.107 | rucaparib -0.012 | [2] 0.084 | encorafenib 0.03 | [3] -0.121 | [4] -0.172 | filanesib -0.017 | zotarolimus 0.082 | idasanutlin 0 | alisertib -0.013 | [5] 0.022 | gefitinib 0.009 | [6] 0.012 | lapatinib 0.021 | pictilisib -0.079

SCAF8 isoform 2 (UniProt Q9UPN6)
Chain of UniProt Q9UPN6 (Q9UPN6 whole entry, looked up): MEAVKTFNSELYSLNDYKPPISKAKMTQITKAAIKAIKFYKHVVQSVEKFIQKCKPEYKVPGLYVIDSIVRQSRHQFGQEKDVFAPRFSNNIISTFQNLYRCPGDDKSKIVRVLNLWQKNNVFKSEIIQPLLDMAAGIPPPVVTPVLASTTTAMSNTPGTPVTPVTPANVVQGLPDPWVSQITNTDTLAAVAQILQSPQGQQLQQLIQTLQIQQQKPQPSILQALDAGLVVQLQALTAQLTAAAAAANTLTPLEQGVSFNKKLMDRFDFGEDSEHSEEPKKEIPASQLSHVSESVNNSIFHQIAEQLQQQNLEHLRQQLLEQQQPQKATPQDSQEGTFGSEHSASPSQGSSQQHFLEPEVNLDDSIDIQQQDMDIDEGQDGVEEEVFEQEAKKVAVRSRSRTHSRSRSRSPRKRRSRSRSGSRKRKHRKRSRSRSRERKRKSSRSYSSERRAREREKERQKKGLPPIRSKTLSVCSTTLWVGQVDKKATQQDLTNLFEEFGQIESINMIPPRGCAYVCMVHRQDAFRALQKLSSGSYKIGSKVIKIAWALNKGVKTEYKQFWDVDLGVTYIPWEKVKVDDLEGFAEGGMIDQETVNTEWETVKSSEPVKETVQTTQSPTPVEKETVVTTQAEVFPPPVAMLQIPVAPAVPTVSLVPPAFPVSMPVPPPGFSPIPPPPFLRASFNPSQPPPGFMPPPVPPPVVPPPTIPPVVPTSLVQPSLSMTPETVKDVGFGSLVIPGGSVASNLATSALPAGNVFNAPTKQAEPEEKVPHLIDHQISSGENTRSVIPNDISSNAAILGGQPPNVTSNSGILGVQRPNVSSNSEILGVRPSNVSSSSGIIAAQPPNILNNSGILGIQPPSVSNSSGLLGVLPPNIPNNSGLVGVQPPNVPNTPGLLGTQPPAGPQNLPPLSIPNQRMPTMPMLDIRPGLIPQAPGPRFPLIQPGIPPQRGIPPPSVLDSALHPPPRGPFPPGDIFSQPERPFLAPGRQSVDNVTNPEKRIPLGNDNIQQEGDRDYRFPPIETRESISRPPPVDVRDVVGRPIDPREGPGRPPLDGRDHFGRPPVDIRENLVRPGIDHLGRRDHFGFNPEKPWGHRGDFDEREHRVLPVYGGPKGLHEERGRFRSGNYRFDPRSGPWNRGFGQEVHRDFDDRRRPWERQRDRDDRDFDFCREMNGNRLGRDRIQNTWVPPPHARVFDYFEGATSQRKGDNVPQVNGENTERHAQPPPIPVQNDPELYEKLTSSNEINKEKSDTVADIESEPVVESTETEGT
inactive: saracatinib -0.078 | sotrastaurin -0.09 | alvocidib -0.167 | Tubastatin A 0.006 | [1] -0.085 | defactinib -0.083 | rucaparib 0.004 | [2] 0.016 | encorafenib 0.018 | [3] -0.06 | [4] 0.026 | filanesib 0.002 | zotarolimus 0.022 | idasanutlin -0.003 | alisertib -0.027 | [5] 0.048 | gefitinib 0.058 | [6] 0.015 | lapatinib -0.007 | pictilisib -0.055

RPL31 (UniProt P62899)
inactive: saracatinib -0.068 | sotrastaurin -0.003 | alvocidib 0.294 | Tubastatin A 0.147 | [1] 0.096 | defactinib 0.282 | rucaparib 0.238 | [2] 0.121 | encorafenib 0.088 | [3] -0.052 | [4] -0.084 | filanesib 0.277 | zotarolimus -0.013 | idasanutlin 0.151 | alisertib -0.118 | [5] -0.013 | gefitinib -0.075 | [6] -0.25 | lapatinib 0.103 | pictilisib -0.092

RAC3 (UniProt P60763)
inactive: saracatinib 0.036 | sotrastaurin 0.11 | alvocidib -0.042 | Tubastatin A -0.081 | [1] -0.064 | defactinib 0.011 | rucaparib -0.134 | [2] 0.085 | encorafenib -0.07 | [3] 0.027 | [4] 0.025 | filanesib 0.031 | zotarolimus 0.125 | idasanutlin 0.017 | alisertib -0.038 | [5] -0.067 | gefitinib 0.017 | [6] 0.026 | lapatinib 0.061 | pictilisib 0.071

RANBP2 (UniProt P49792)
active: [4] 0.334
inactive: saracatinib -0.011 | sotrastaurin -0.06 | alvocidib -0.079 | Tubastatin A -0.016 | [1] 0.886 | defactinib -0.009 | rucaparib -0.028 | [2] -0.016 | encorafenib -0.045 | [3] -0.03 | filanesib -0.048 | zotarolimus 0.029 | idasanutlin -0.005 | alisertib 0.079 | [5] 0.044 | gefitinib 0.05 | [6] -0.097 | lapatinib -0.07 | pictilisib -0.002

SIK3 (UniProt H0Y4E8)
inactive: saracatinib 0.027 | sotrastaurin 0.157 | alvocidib -0.007 | Tubastatin A 0.064 | [1] -0.009 | defactinib -0.072 | rucaparib 0.023 | [2] -0.114 | encorafenib 0.056 | [3] 0.01 | [4] -0.015 | filanesib 0.085 | zotarolimus -0.073 | idasanutlin -0.065 | alisertib -0.018 | [5] 0.077 | gefitinib -0.026 | [6] 0.466 | lapatinib 0.036 | pictilisib -0.007

RABGAP1L isoform 3 (UniProt Q5R372)
inactive: saracatinib 0.063 | sotrastaurin -0.042 | alvocidib -0.001 | Tubastatin A -0.059 | [1] 0.018 | defactinib -0.055 | rucaparib -0.05 | [2] -0.005 | encorafenib 0.078 | [3] 0.035 | [4] -0.108 | filanesib -0.026 | zotarolimus -0.006 | idasanutlin -0.05 | alisertib -0.008 | [5] -0.025 | gefitinib 0.035 | [6] 0.033 | lapatinib 0.012 | pictilisib -0.066

RAC1 (UniProt P63000)
active: [4] 0.474
inactive: saracatinib 0.097 | sotrastaurin -0.041 | alvocidib -0.031 | Tubastatin A 0.057 | [1] -0.009 | defactinib -0.012 | rucaparib 0.075 | [2] 0.043 | encorafenib -0.064 | [3] -0.037 | filanesib -0.118 | zotarolimus 0.044 | idasanutlin 0.003 | alisertib -0.066 | [5] 0.02 | gefitinib 0.039 | [6] 0.006 | lapatinib 0.004 | pictilisib -0.094

RRP9 (UniProt O43818)
Chain of UniProt O43818 (O43818 whole entry, looked up): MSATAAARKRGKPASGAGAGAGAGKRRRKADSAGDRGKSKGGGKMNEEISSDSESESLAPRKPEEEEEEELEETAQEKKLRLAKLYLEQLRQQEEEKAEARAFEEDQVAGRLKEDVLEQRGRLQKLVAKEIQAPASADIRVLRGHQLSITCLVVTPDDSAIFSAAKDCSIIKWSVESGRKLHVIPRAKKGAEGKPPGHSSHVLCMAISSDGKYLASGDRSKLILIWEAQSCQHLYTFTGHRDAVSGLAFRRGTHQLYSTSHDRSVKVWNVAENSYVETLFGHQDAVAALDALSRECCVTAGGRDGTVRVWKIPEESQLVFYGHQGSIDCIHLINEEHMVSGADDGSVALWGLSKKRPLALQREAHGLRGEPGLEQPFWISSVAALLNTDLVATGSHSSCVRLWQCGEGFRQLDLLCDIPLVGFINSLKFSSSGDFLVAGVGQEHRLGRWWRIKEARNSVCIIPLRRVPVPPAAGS
inactive: saracatinib 0.08 | sotrastaurin 0.044 | alvocidib 0.057 | Tubastatin A 0 | [1] -0.069 | defactinib -0.075 | rucaparib 0.019 | [2] -0.094 | encorafenib -0.005 | [3] 0.042 | [4] -0.011 | filanesib 0.143 | zotarolimus -0.059 | idasanutlin 0.171 | alisertib -0.14 | [5] -0.061 | gefitinib 0.027 | [6] 0.047 | lapatinib 0.037 | pictilisib -0.04

Reference: the supplement of paper PMC10849652
